Rows were chosen to be rich in hits. Some 1.4% of all compounds tested hit in one or more screens of this group.
N370S GC = inhibits or activates N370S mutant glucocerebrosidase; P04062; N370S GC spleen homogenate, 4MU-glucoside fluorescence; 330,000 compounds, 0.092% hits; AID 2101; Potency, µM (series often up to 59.4 µM), without a hit: top-dose activity change, negative = inhibition, hits mostly inhibitors;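 also: potency is read from the fitted curve at half-maximal effect; 0% = full enzyme activity and -100% = no enzyme basal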
TrxR1 substrate = substrates of rat thioredoxin reductase 1; purified TrxR1 substrate turnover, NADPH consumption readout; Potency, µM (doses to about 114 µM), for inactives: at the highest dose activity change, negative = substrate turnover; 390,000 compounds, 0.01% hits; AID 588456; also: potency is read from the fitted curve at half-maximal effect; % is scaled to controls: 0 for no effect and ±100 for the full control effect; nearly all actives have a fitted effect of over 50% in size
Target sequence (O89049 whole entry, looked up): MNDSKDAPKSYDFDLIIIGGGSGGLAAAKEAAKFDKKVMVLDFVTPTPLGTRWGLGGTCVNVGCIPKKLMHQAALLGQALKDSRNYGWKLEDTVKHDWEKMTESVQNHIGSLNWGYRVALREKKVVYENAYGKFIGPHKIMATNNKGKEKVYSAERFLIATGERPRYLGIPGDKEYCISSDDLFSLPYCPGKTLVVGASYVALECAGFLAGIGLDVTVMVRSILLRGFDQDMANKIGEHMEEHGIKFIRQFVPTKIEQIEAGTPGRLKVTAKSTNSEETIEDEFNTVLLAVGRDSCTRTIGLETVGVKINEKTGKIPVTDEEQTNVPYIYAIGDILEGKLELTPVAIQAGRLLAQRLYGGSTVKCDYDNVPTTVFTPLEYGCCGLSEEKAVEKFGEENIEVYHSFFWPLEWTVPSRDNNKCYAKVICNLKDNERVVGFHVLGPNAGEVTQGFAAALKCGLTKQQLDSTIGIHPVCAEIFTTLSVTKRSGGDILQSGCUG
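Rat TrxR1, dispensed at 90 nM, was prereduced with 400 uM NADPH (final) for 5 min at ~22 deg C, then incubated with compound 15 min before 400 uM selenite. A first-read NADPH fluorescence drop versus no-compound background flagged substrates.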
TrxR1 inh = blocks rat thioredoxin reductase 1 | Potency, µM (top dose mostly 114 µM), without a hit: at the highest dose activity change, negative = inhibition, hits mostly inhibitors | O89049 | AID 588453 | recombinant rTrxR1, NADPH fluorescence consumption, selenite substrate | 390,000 compounds, 1% hits; also: potency is read from the fitted curve at half-maximal effect; % is scaled to controls: 0 for no effect and ±100 for the full control effect; nearly all actives have a fitted effect of over 65% in size
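Rat TrxR1 (90 nM in the dispensed reagent) was pre-reduced with 400 uM NADPH for 5 min at room temperature, then incubated with compound for 15 min. After 400 uM selenite was added, NADPH fluorescence (Ex 340/Em 450 nm) was followed for 8 min.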
A-T KAP1 phos = candidate therapy for ataxia-telangiectasia; Potency, µM (titrated, usually from 57.5 µM), for the others: at the highest dose activation, hits mostly activators; F2112 A-T fibroblasts, KAP-1 phosphorylation AlphaLISA; neocarzinostatin DNA damage 30 min before lysis; 320,000 compounds, 0.19% hits; AID 485349; also: potency is read from the fitted curve at half-maximal effect; % of control where 0% means no effect; nearly all actives have a fitted effect of over 45% in size
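hTERT-immortalized A-T patient fibroblasts (F2112), 500 cells/well in OPTI-MEM, 1% FBS, got compounds for 60 min, then NCS for 30 min at 37C. Lysates were then assayed for phospho-KAP-1 by AlphaLISA (anti-pKAP1 donor, anti-KAP1 acceptor beads), 6 hr at 25C.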
Pin1 inhibitor = inhibitors of human Pin1; Potency, µM (doses to about 115 µM), without a hit: at the highest dose activity, negative = inhibition, most hits filed as inhibitors; Pin1 FP peptide displacement, HiFluor488, 10 min; Q13526; 390,000 compounds, 0.009% hits; active = well fitted inhibition curve with a large enough effect in the polarisation, with a control signal flat, not every such curve was filed as active; inconclusive = small, poorly fitted or top-dose-only effect, or effect the other way, or a change in a side signal; inactive = no such curve, though single readings can be large or run the other way; the % refers to the polarisation; also: potency is read from the fitted curve at half-maximal effect; % is scaled to controls: 0 for no effect and ±100 for the full control effect
Akt phos inh = blocks phosphorylation of Akt; activity change, % for hits at 50 µM; Neuro2A IGF-stimulated pAkt S473 HTRF, 20 min; hits give low values; AID 651550; 360,000 compounds, 0.32% hits; in the data active = activity change below about -80%; inconclusive = mostly about -51% to -80%; also: % is scaled to controls: 0 for no effect and ±100 for the full control effect
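Neuro2A cells (4,500/well, DMEM with 0.5% FBS) were treated with compound at a single 50 µM final concentration, stimulated with 6 nM IGF for 20 min at 37 °C, and lysed. Phospho-Akt Ser473 was read by HTRF as 665/615 ratio ×10^4.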
The depositor's hits bear a star; i = inactive; ? = inconclusive; / = no result given; [ ] = another dose, or the depositor's remark. Unless noted, calls follow the shape of the dose curve; as a rule, active = well fitted curve in the direction sought with a large enough effect; inconclusive = small, poorly fitted or top-dose-only effect, or another doubt; inactive = no such curve, though single readings can be large; an effect the other way counts as inactive or inconclusive.

SMILES | N370S GC | TrxR1 substrate | TrxR1 inh | A-T KAP1 phos | Pin1 inhibitor | Akt phos inh
CCOP(=S)(OCC)SCSC(C)(C)C | 8% | / | / | / | / | /
CC(Cl)(Cl)Cl | -18% | / | / | / | / | /
COCOC1CCC2C3CCC4=CC(=O)CCC4=C3C=CC12C (configuration not stated) | / | 3% | 40µM* | / | / | i
Cc1ccc(OCCOc2cccc(C=C3C(=O)NC(=O)NC3=O)c2)c(C)c1 | 1% | 2% | 7.9µM* | ? | 2% | i
Nc1cccc2ccccc12 | -4% | / | / | / | / | /
CSc1ncc(/C=C2/C(=O)NC(=O)N(c3ccc(C(C)C)cc3)C2=O)cn1 | 23% | 0% | 10µM* | 7% | 19% | i
COc1cc(/C=C2\C(=O)NC(=O)N(c3ccccc3)C2=O)cc(OC)c1O | -9% | -15% | 25µM* | -6% | ? | i
C=C(C=O)C[C@@H]1C[C@H](O)C2OC3C[C@]4(C)OC5/C=C\CC6OC7C(CC=CCC6OC5CCCC4OC3CC2O1)OC1CC2OC3CC(=O)OC3C[C@@H](C)C[C@@]2(C)OC1C[C@@H]7C (some centres not stated) | -15% | -20% | ? | 25µM* | 0% | i
Cc1ccc(OCC(=O)N2CCN(CCc3ccncc3)CC2)cc1C | / | 2% | 79µM* | / | -7% | /
Cc1ccc(/C=C2\C(=O)NC(=S)N(c3cccc(F)c3)C2=O)o1 | -3% | -3% | 7.9µM* | 5% | ? | i
ClCCCCl | 1% | / | / | / | / | /
O=[N+]([O-])c1ccc(N(CCO)CCO)c2c1no[n+]2[O-] | / | / | / | / | / | i
Cn1ncc2c(NCc3ccco3)ncnc21 | / | 5% | ? | / | / | /
COc1cc(C=C2C(=O)NC(=O)NC2=O)cc(OC)c1OC | -2% | 4%[0.0914 µM] | ? | -9% | -1% | i
CN1CCC[C@H]1c1cccnc1 | -8% | 16%[57.1 µM] | 29%[57.1 µM] | -2% | -11% | i
Nn1cnnc1 | -4% | / | / | / | / | /
CCCCCCCCCC[n+]1cccc([C@@H]2CCCN2C)c1 | -9% | / | / | / | / | /
CN(C)c1ccc(C=C2C(=O)NC(=S)NC2=O)cc1 | / | -10% | 4µM* | / | -10% | i
COc1ccccc1N1C(=O)NC(=O)/C(=C/c2ccc3c(c2)Cc2ccccc2-3)C1=O | -3% | 8% | ? | 5% | 16% | i
CCCN1CCc2cccc3c2[C@H]1Cc1ccc(O)c(O)c1-3 | / | ? | 24µM* | / | -2% | i
CC(C)CCn1c(N)c(C(=O)NCc2cccs2)c2nc3ccccc3nc21 | 16% | 98%[57.1 µM] | 49%[57.1 µM] | 28µM* | -2% | i
CCOC(=O)CCCc1cc[c]([Sb](=[O])([OH])[OH])cc1 | / | -6% | 1.1µM* | / | / | /
COCCNC(=O)c1c(N)n(CCC(C)C)c2nc3ccccc3nc12 | ? | 106% | -4% | / | -1% | i
CC(C)C12CN3CC(C(C)C)(CN(C1)C3c1cccnc1)C2=O (configuration not stated) | 7% | 2% | 15% | -2% | -14% | -108%*
N=C(N)c1ccc(-c2ccc(-c3ccc(C(=N)N)cc3)o2)cc1 | / | 473% | ? | / | / | /
C[C@H]1COC2=C1C(=O)C(=O)c1c2ccc2c1CCCC2(C)C | 7% | -7% | 28µM* | 10% | / | i
CC(=O)[O-].CC(=O)[O-].O.O.O.[Pb+2] | 9% | / | / | / | / | /
O=C(c1cc2cc(Cl)ccc2[nH]1)N1CCC2(CC1)OCCO2 | -6% | -5% | 45µM* | 13% | 23% | /
